Assay outcomes from PubChem.
Pf growth 48h – inhibits P. falciparum growth in the first generation, 48 h. P. falciparum luciferase growth in erythrocytes, 48 h. actives 5.9% (n = 310,000). Potency, µM (series often up to 28.7 µM), actives largely listed as inhibitors
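Here the parasites carry a stable luciferase gene and grow inside erythrocytes in Albumax-based RPMI medium with compound for one erythrocytic cycle. Activity is scored as loss of luminescent signal.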
CHX counter – affects cycloheximide protein synthesis inhibition readout, counter-screen; actives 12% (n = 300,000); max response, %; cell reporter, cycloheximide protein synthesis inhibition counterscreen; in the data active = max response mostly above about 13%, no sharp cut-off; inactive = mostly below about 14%; also: read at 38.3 µM for the half of the compounds with a filed dose
Pf growth 96h – P. falciparum growth inhibition at 96 hours | P. falciparum luciferase reporter growth, 96 h | actives 6.9% (n = 320,000) | AID 504834 | Potency, µM (series often up to 28.7 µM), usual class: inhibitors
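Compounds incubated with erythrocytes infected by luciferase-expressing P. falciparum (2% hematocrit, 0.05% parasitemia final) for 96 hours, 37 C in 5% CO2. Growth inhibition scored as decreased luciferase luminescence.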
Sm TGR inh – blocks Schistosoma mansoni thioredoxin glutathione reductase | Potency, µM (titrated, usually from 114 µM), hits mostly inhibitors | actives 3% (n = 360,000) | purified TGR, DTNB reduction, TNB absorbance 405 nm; also: nearly all actives have a fitted effect of over 60% in size
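First, TGR (20 nM dispensed) and NADPH were mixed with compound. Second, a 15 min room-temperature incubation followed. Third, further NADPH and then DTNB were added to start the reaction. Finally, TNB absorbance was monitored kinetically.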
Shiga toxin inh – inhibitors of Shiga toxin in Vero cells; actives 9.2% (n = 290,000); inhibition, % at 38.7 µM; Vero cells, Shiga toxin protein synthesis inhibition reporter; in the data active = inhibition mostly above about 28%, no sharp cut-off; inactive = mostly below about 43%
NS1 inh – influenza NS1 inhibition. actives 0.4% (n = 270,000). Potency, µM (titrated, usually from 46.1 µM); calls by dose curve; also: actives are rising curves; nearly all actives have a fitted effect of over 50% in size
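Recovery from NS1-induced slow growth read by OD600 in budding yeast switched to galactose assay medium (pH 6.0, -URA) at 1:100 dilution. Compound 23 nl per well; the matching strain lacking NS1 serves as control.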
Numbers stand for hits; n = inactive; u = inconclusive; x = not tested or not shown; [ ] = dose if it differs, or a comment. Hits are enriched below; roughly 21% of the tested compounds scored in any of these assays. Unless noted, calls follow the shape of the dose curve; as a rule, active = well fitted curve in the direction sought with a large enough effect; inconclusive = small, poorly fitted or top-dose-only effect, or another doubt; inactive = no such curve, though single readings can be large; an effect the other way counts as inactive or inconclusive.

SMILES	Pf growth 48h	CHX counter	Pf growth 96h	Sm TGR inh	Shiga toxin inh	NS1 inh
O=C(c1cccs1)N1CCN(c2ccc(F)cc2)CC1	n	n	x	n	n	n
Cc1ccc(C)c(OCC(=O)Nc2ccc3c(c2)OCO3)c1	n	48	n	n	42	n
CCO[C@H]1OC(C(=O)N2CCN(Cc3ccc4c(c3)OCO4)CC2)=C[C@@H](c2ccccc2)[C@@H]1CCCO	u	n	u	n	n	n
Fc1ccc(/C=N/NC(=S)Nc2cccnc2)cc1	n	27.1	n	n	n	x
Cc1ccc(O)c(C(=O)c2cnn(-c3ccccc3)c2)c1	n	27	x	n	108	n
CN(CCN1CCOCC1)Cc1nc(-c2ccccc2)no1	n	12	n	n	n	n
COc1ccccc1NS(=O)(=O)c1cccc(C(=O)OCc2nc3ccccc3s2)c1	n	49	n	n	76	n
COC(=O)c1[nH]c2cc(C)ccc2c1NC(=O)CN1CCCc2ccccc21	u	48	u	n	n	n
CN1CCN(C(=O)c2ccc3c(c2)N(Cc2c(F)cccc2Cl)C(=O)c2ccccc2S3)CC1	x	x	x	n	x	x
COc1cc(/C=C/C(=O)OCc2cn3cc(Cl)ccc3n2)ccc1O	10µM	n	u	n	n	n
O=C(Nc1ccccc1N1CCCC1)c1ccc2c(c1)OCO2	n	n	n	n	n	n
Oc1c(CN2CCCC(C(F)(F)F)C2)cc(Cl)c2ccccc12 (stereo not given)	u	n	u	2µM	n	n
CCOC(=O)c1c(C)n(Cc2ccccc2)c2ccc(OCC(O)Cn3nc(C)nc3C)cc12 (stereo not given)	u	n	n	n	n	n
CC(CCc1ccccc1)NC(=O)COC(=O)C1CCC(C(C)(C)C)CC1 (stereo not given)	n	n	u	n	n	n
CC1(C)Cc2c(c(N3CCOCC3)nc3sc(C(=O)N4CCCCC4)c(N)c23)CO1	n	n	u	n	n	u
O=C(N/N=C/C=C/c1ccco1)/C(=C/c1ccccc1)NC(=O)c1ccccc1	n	n	u	45µM	n	n
Fc1cccc(CCN2C(=S)NC[C@@H]2CC2CCCCC2)c1	u	n	u	n	n	n
Cc1[nH]n(C2=NCCS2)c(=O)c1N=Nc1ccccc1	n	n	n	x	n	n
COc1ccc(/C=C/C(=O)NCCc2nc3ccccc3[nH]2)cc1	u	15.7	u	n	n	n
COc1ccc(NC(=S)NCCCN2CCN(C3CCCCC3)CC2)cc1	n	n	u	n	n	n
COc1ccc(C2=CC(=O)OC(C)(c3ccccc3)O2)cc1 (stereo not given)	11.7µM	n	n	n	n	n
COc1ccc(-n2c(Cc3cccn3C)nnc2SCC(=O)Nc2ccc(C)cc2C)cc1	u	n	n	u	n	n
CCCCc1cc(=O)oc2cc(OCC(=O)N(CC)CC)ccc12	u	n	x	n	n	n
CC(C)(C)NC(=O)CSc1nnc(-c2ccco2)n1Cc1ccco1	n	n	x	n	n	n
CN(C)c1ccc(N=Nc2ccccc2C(=O)OCC(=O)Nc2ccccc2C(F)(F)F)cc1	u	37	9.3µM	n	56	u
SMILES	Pf growth 48h	CHX counter	Pf growth 96h	Sm TGR inh	Shiga toxin inh	NS1 inh
CCOC(=O)c1cc(C)n(Cc2ccccc2)c1C	3.29µM	n	6.57µM	n	n	n
Cc1ccccc1N(CC(=O)Nc1ccccc1C(=O)NCc1ccco1)S(=O)(=O)c1ccccc1	u	n	u	n	n	u
COc1ccc(N/N=C(\C#N)C(=N)N2CCOCC2)cc1	n	29	n	n	n	x
CCOC(=O)C1CCN(S(=O)(=O)c2ccc(OC)c(C(=O)N3CCCCC3)c2)CC1	n	n	n	n	n	n
Oc1cccc(/C=N/NC(=S)Nc2cccnc2)c1O	0.0828µM	29.8	u	n	45.3	u
CCOC(=O)c1c(C)c(C)n(Cc2cccc(OC)c2OC)c1C	11.7µM	n	8.28µM	u	n	n
CC1(C)Cc2nc3sc4c(SCC(=O)O)ncnc4c3cc2CO1	0.828µM	n	u	n	n	n
CCOc1cc(/C=C2/SC(=S)N(Cc3ccccc3)C2=O)ccc1O	u	16.4	n	n	41.7	u
O=C(COC(=O)c1ccncc1)NCCCc1ccccc1	n	n	n	n	n	n
Cc1ccc(-n2c(SCC(=O)N3Cc4ccccc4CC3C(=O)O)nnc2-c2cccnc2)c(C)c1 (stereo not given)	n	n	u	n	n	n
C#CCOCCOCCOCCNc1nc(N2CCN(C(=O)C([C@@H](C)CC)n3cc(C(N)Cc4ccc(O)cc4)nn3)CC2)nc(N2CCN(C(=O)[C@H](CCC(=O)O)n3cc(C(N)CO)nn3)CC2)n1 (stereo not given in full)	n	n	n	39.8µM	n	n
Oc1ccc(Cl)cc1Cc1cc(Cl)ccc1O	u	n	u	n	n	n
CCOC(=O)CN1C(=O)C(C)(C)Oc2ccc(C(=O)Nc3ccccc3OC)cc21	u	n	n	n	n	n
CCN(CC)C(=O)c1sc2c(c1C)c(=O)n(-c1ccc(C)c(C)c1)c(=O)n2CC(=O)Nc1ccc(OC)cc1OC	x	x	x	n	x	x
Cc1cc(=O)oc2c3c(cc(OCC(=O)NCc4ccccc4)c12)OC(C)(C)CC3	u	n	12µM	n	n	n
CC(=O)c1cc(F)c(N2CCN(C(=O)Cc3ccccc3)CC2)cc1C	u	n	n	28.2µM	n	n
CCOC(=O)c1c(C)[nH]c(C(=O)OCC(=O)NC(C)(C)C)c1C	n	23	n	n	n	n
Cn1c(=O)c2sccc2n2c(CCC(=O)N3CCN(c4cccc(Cl)c4)CC3)nnc12	x	x	x	n	x	x
Cc1ccc2nc(NC(=S)NC(=O)c3ccco3)sc2c1	n	67.4	n	u	137.7	n
COc1cc(C(=O)O[C@H]2C/C(C)=C/CC/C(C)=C/[C@@H](O)C2C(C)C)ccc1O (stereo not given in full)	x	n	x	x	n	x
CCC(=O)N1c2ccccc2C(N(C(C)=O)c2ccccc2)CC1C (stereo not given)	n	n	u	10µM	n	n
Cc1c(NC(=O)c2cccs2)cccc1C(=O)O	n	n	n	n	n	n
CN(C)C(=O)Nc1ccc(Oc2ccc(Cl)cc2)cc1	x	20	x	x	n	x
COc1ccc(S(=O)(=O)N2CCN(C)CC2)cc1	n	n	u	n	n	u
COC(c1ccccc1)c1nnc(CCC(=O)NCCc2ccc(Cl)cc2)o1 (stereo not given)	n	n	n	n	n	n
SMILES	Pf growth 48h	CHX counter	Pf growth 96h	Sm TGR inh	Shiga toxin inh	NS1 inh
COc1ccc(/C=N/Nc2cc(C)nc(NS(=O)(=O)c3ccc(C)cc3)n2)cc1	n	n	n	n	n	n
Cc1ccc(Nc2nc(CSc3nnc(-c4ccncc4)n3C)cs2)cc1	n	25	n	n	54	n
Cc1ccc2nc(SCC(=O)N3CCCC3)[nH]c2c1	n	22	n	n	n	n
CCc1nnc(SCC(=O)Nc2ccc(NC(C)=O)cc2)n1-n1cccc1	n	x	n	n	x	x
N=c1n(Cc2ccccc2)c2ccccc2n1CC(O)COc1ccccc1 (stereo not given)	15µM	n	9.3µM	n	n	n
COc1ccc(C(=O)NN2C(=O)C3C4C=CC(O4)C3C2=O)cc1 (stereo not given)	n	n	n	18µM	n	n
CCc1ccc(-n2c(=O)c3c(C)c(C(=O)N(C)C)sc3n(Cc3ccccc3F)c2=O)cc1	x	x	x	n	x	x
COC(=O)C(Nc1ccccc1Cl)(c1cc(C)c(O)c(C)c1)C(F)(F)F (stereo not given)	9.28µM	n	x	n	n	n
